Screening results from PubChem.
BH1578 lux ind = inducers of Vibrio cholerae quorum light production without autoinducers, primary screen, BH1578 luxS cqsA deficient, single point. V. cholerae BH1578 lux reporter, luminescence, 6 h. activation, % at 18.7 µM. 350,000 tested, 0.16% active; in the data active = activation mostly above about 9.7%, no sharp cut-off
PriA SSB inh = inhibitors of Klebsiella pneumoniae PriA binding to SSB C-terminal tail, primary screen, biochemical, AlphaScreen | AlphaScreen SSBct-PriA binding, biotinylated peptide | PriA–SSB C-terminal tail interaction (Klebsiella pneumoniae) | 430,000 tested, 0.6% active | AID 1272365, 2023 | inhibition, % at 33 µM; in the data active = inhibition mostly above about 37%, no sharp cut-off; inactive = mostly below about 20%;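 also: plate controls were negative control peptide for no effect and reference peptide for full effect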
PrPC TRFRET = inhibitors of human cell surface prion protein PrPC, primary screen, cell-based, TR-FRET | Major prion protein (Homo sapiens), P04156 | TR-FRET read-out | inhibition, % at 13.8 µM | 370,000 tested, 0.43% active | AID 720596, 2013; in the data active = inhibition above about 24%; also: 0% = median of the test wells and 100% = reference compound wells
PrP UTR inh = inhibition of PrP 5' UTR reporter expression | cell-based PrP 5' UTR mRNA reporter, plate reader | 340,000 tested, 0.35% active | inhibition, % (test concentration not listed); in the data active = inhibition above about 52%; also: 0 = median of the neutral control wells
FadD28 FP inh = inhibitors of FadD28 bisubstrate probe binding, primary screen, biochemical, fluorescence polarization, single point. Mycobacterium tuberculosis FadD28 fatty-acid-AMP ligase. inhibition, % at 12.5 µM. 360,000 tested, 0.22% active. AID 588549, 2011; in the data active = inhibition above about 8.5%, passing the limit was not always enough
Starred values were filed as active, the others as inactive; i = inactive; x = no result given; ! = not active in a repeat. A selection: hits, their analogues and other compounds. The true share with any hit is near 1.4%.

SMILES | BH1578 lux ind | PriA SSB inh | PrPC TRFRET | PrP UTR inh | FadD28 FP inh
CC(=NNC(=O)c1ccc(Cl)cc1)c1ccccn1 | x | 45* | x | x | x
CSC1CC2CCC(C1)N2S(=O)(=O)c1ccc(Br)s1 (stereo unspecified) | x | -6 | x | x | x
Cc1cc(C)cc(C(=O)Nc2nc(-c3ccccn3)cs2)c1 | x | 92* | x | x | x
COc1ccc(C[C@H]2CN3C(=NC[C@@H]3Cc3ccc(O)cc3)N2CCNC(=O)c2ccc(C)c(Br)c2)cc1 | i | 42* | -3 | -8 | -7
Cc1cccc(-n2nnc(C(=O)N3CCN(c4ccccc4)CC3)c2-c2cccnc2)c1 | x | 7 | x | x | x
O=S1(=O)CC(O)C(Cl)C1 (stereo unspecified) | x | 9 | x | x | x
Cc1ccc(OCc2nc(C#N)c(N3CCN(Cc4ccccc4)CC3)o2)cc1 | i | -6 | 7 | -20 | -1
O=C(Cn1cc2c(n1)CCCC2)NC1CCCCCC1 | 0 | -15 | 13 | -4 | -3
C=CCNc1oc(Cc2cccc3ccccc23)nc1C#N | 0 | 3 | 3 | 4 | -1
COc1ccc([C@@H](O)CNC(=O)C(=O)Nc2ccc(F)c(F)c2)cc1OC | x | -3 | x | x | x
N#CC(C#N)=NNc1ccc(S(N)(=O)=O)cc1 | 0 | 25 | -21 | -9 | 25*
O=C(NCCCn1ccnc1)C(=O)Nc1ccc2c(c1)N(S(=O)(=O)c1cccs1)CCC2 | x | 51* | x | x | x
NC(=NOC(=O)c1ccc2c(c1)OCO2)c1cccnc1 | x | 4 | x | x | x
COC(=O)C1CCN(c2c([N+](=O)[O-])cc(C(F)(F)F)cc2[N+](=O)[O-])CC1 | i | 59* | 5 | -5 | -4
Cc1cc(C(=O)CCl)c(C)n1CCc1ccc(Cl)cc1 | i | 41* | -8 | 5 | -7
Cc1occc1C(=O)Nc1nc(-c2ccccn2)cs1 | x | 112* | x | x | x
COC(=O)OCC12CCC(O1)C1(C)C(=O)OCC21 (stereo unspecified) | 0 | -11 | 0 | -30 | -3
CS(=O)(=O)Nc1ccc(C2=NN(C(=O)c3ccco3)C(c3ccccc3F)C2)cc1 (stereo unspecified) | -1 | 7 | 3 | -18 | -7
Cc1ccc(/C=C(\C#N)C(=O)Nc2sc3c(c2C(=O)OC(C)C)CCCC3)s1 | x | -6 | x | x | x
O=C(CN1CSCC1=O)Nc1nc(-c2ccccn2)cs1 | x | 56 | x | x | x
CC(C)(C)C(=O)Nc1sc2c(c1C(=O)O)CCCC2 | x | 6 | x | x | x
Cc1nnc2ccc(-c3cccc(NS(=O)(=O)N(C)C)c3)nn12 | x | -9 | x | x | x
Brc1ccc2c(c1)C(c1ccc(N3CCOCC3)cc1)=NNC(c1cccs1)=N2 | 2 | 13 | -7 | -28 | -3
CCCCCn1c(NS(=O)(=O)c2ccc(F)cc2)c(C(=O)OCC)c2nc3ccccc3nc21 | x | 55* | x | x | x
CCC(C)NC(=O)Nc1ccc(Br)cc1 (stereo unspecified) | 0 | -25 | 16 | -30 | -3
SMILES | BH1578 lux ind | PriA SSB inh | PrPC TRFRET | PrP UTR inh | FadD28 FP inh
CCC(=O)Nc1ccc(S(=O)(=O)NC[C@]2(O)CCc3ccccc32)c(C)c1 | x | -13 | x | x | x
O=C1C2ON(c3ccccc3)C(c3ccccn3)C2C(=O)N1c1ccc(Br)cc1 (stereo unspecified) | x | -9 | -4 | -11 | 13*
COc1cc(OC)c(OC)cc1/C=N/N(C)c1ccccc1 | i | x | 3 | -10 | -1
COc1cccc2cc(-c3nnc(NC(=O)CCCS(=O)(=O)c4ccc(F)cc4)o3)oc12 | x | 7 | x | x | x
c1ccc(-c2ccnc(-c3ccccn3)n2)nc1 | x | 146* | x | x | x
COc1ccc(C2=CC3=C(Br)C(=O)C(C)(OC(=O)c4cccs4)C(=O)C3=CO2)cc1 (stereo unspecified) | i | -5 | 5 | -21 | 16*
O=C(O)COc1ccc(-c2nccc(-c3ccccn3)n2)cc1 | 0 | -11 | -2 | 28 | -5
O=C(NCC[C@H](O)c1cccc2ccccc12)C(=O)Nc1cccc(N2CCCC2=O)c1 | x | -5 | x | x | x
COc1ccc(NC(=S)Nc2ccc(N)c([N+](=O)[O-])c2)cc1 | 0 | 39* | -30 | -18 | -2
CC(C)N1CCc2c(sc(NC(=O)c3ccc(C(=O)c4ccccc4)cc3)c2C(N)=O)C1 | 0 | 81* | -18 | -7 | -2
COc1ccccc1NC(=O)C(=O)NCc1ccc2c(c1)OCO2 | x | -23 | x | x | x
O=C(Nc1nc(-c2ccccn2)cs1)c1ccccc1C(F)(F)F | x | 88* | x | x | x
COc1cccc2sc(Nc3nc(-c4ccc(Cl)s4)cs3)nc12 | x | 26 | x | x | x
O=C(COC(=O)c1ccc(O)cc1)Nc1nnc(-c2ccccc2)o1 | x | 59* | x | x | x
O=C(Nc1ccc(O)c(-c2nc3ccccc3s2)c1)C1CCN(S(=O)(=O)c2cccs2)CC1 | x | 3 | x | x | x
COc1ccccc1-c1nnc(NC(=O)C2CCCN2S(=O)(=O)c2cccs2)o1 (stereo unspecified) | i | 75* | -2 | x | -1
Cc1ccccc1Cn1nc(C)c(NC(=O)c2cc(-c3ccco3)on2)c1C | 1 | -2 | 2 | 8 | -2
Cc1cc(C(=O)Nc2ccc(Nc3ccccc3)cc2)ccc1[N+](=O)[O-] | 0 | 54* | -2 | -22 | 0
COc1cccc2sc(Nc3nnc(-c4ccccc4Cl)o3)nc12 | 0 | -8 | 9 | -108 | 0
O=C(CCC1CCCCC1)NCCn1ncc2c(N3CCN(Cc4ccccc4)CC3)ncnc21 | x | -12 | x | x | x
O=C(Cc1c[nH]c2ccccc12)N1CCS[C@H](c2ccccc2F)CC1 | x | 7 | x | x | x
COc1cc(-c2cc(=O)c3ccc(O)cc3o2)cc(OC)c1OC | 0 | x | -6 | x | -3
COC1=CC(=Cc2c(N)n3cc(C)sc3nc2=O)C=CC1=O | x | -12 | x | x | x
O=C(Cn1cc(-c2nc(-c3cnccn3)no2)ccc1=O)Nc1ccc2c(c1)OCCO2 | x | -14 | x | x | x
COC(=O)c1cn(NC(=O)c2cccs2)c(=O)c2ccccc12 | x | 12 | x | x | x
SMILES | BH1578 lux ind | PriA SSB inh | PrPC TRFRET | PrP UTR inh | FadD28 FP inh
O=c1/c(=C/c2ccc(F)cc2F)sc2nc3ccccc3n12 | x | 40* | x | x | x
O=C(COc1ccccc1)NCCOc1ccccc1 | x | -12 | x | x | x
COc1cc(NCc2ccccc2O)c2ncccc2c1 | i | -1 | -13 | -22 | 12*
O=C(Nc1nc(-c2ccccn2)cs1)c1c[n+]2cccnc2[nH]1 | x | 99* | x | x | x
COc1ccc(N2CCN(C(CNC(=O)C3CCCCC3)c3cccnc3)CC2)cc1 (stereo unspecified) | i | 2 | 3 | 2 | -2
Cc1ccccc1NC(=S)NN=Cc1ccc(O)cc1O | x | 50* | x | x | x
O=C(CSc1nccn1-c1ccccc1)NCc1ccc(F)cc1 | 0 | 12 | 9 | -17 | 1
O=C(O)Cc1ccc(N=Nc2c(O)c(C(=O)O)cc3ccccc23)cc1 | i | 22 | -27 | -15 | 14*
Cc1nnsc1C(=O)N1CCSC(c2ccccc2Cl)CC1 (stereo unspecified) | x | -8 | x | x | x
CN(C)c1ccc(-c2nnc3sc(-c4ccccn4)nn23)cc1 | x | 74* | x | x | x
O=C(CSc1nccn1-c1ccc([N+](=O)[O-])cc1)Nc1ccc(Cl)c(Cl)c1 | x | 36* | x | x | x
